According to PubChem BioAssay AID686978 (National Center for Advancing Translational Sciences (NCATS), 2013):
Screen size: about 420,000 compounds; about 64,000 (15%) were called active. Another 27% or so got no clear call; they are omitted. Only a sample is shown. Unmarked numbers belong to inactive results. Calls follow the shape of the dose curve; as a rule, active = well fitted inhibition curve with a large enough effect; inconclusive = small, poorly fitted or top-dose-only effect; inactive = flat fitted curve, though single readings scatter.

Assay: qHTS for Inhibitors of human tyrosyl-DNA phosphodiesterase 1 (TDP1): qHTS in cells in absence of CPT; also: nearly all actives have a fitted effect of over 55% in size
Conditions: DT40 Tdp1-/- hTDP1 cells, no CPT, ATP luminescence, 48 h; activity change, negative = growth inhibition: at 46.2 µM (top of the series)
Outline: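 Camptothecin absent (DMSO only). Human TDP1-complemented DT40 knockout cells, 400 cells/well, 37 °C for minimum 48 hr; ATP measured via CellTiter-Glo, 30 min dark incubation, luminescence.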
% is scaled to controls: 0 for no effect and ±100 for the full control effect; potency is read from the fitted curve at half-maximal effect.

SMILES	Potency	activity change, negative = growth inhibition
COc1ccc(OC)c(NC(=O)Cc2cccs2)c1		-10.7%
Cc1ccc(SCc2c(C(=O)N/N=C/c3cccnc3)nnn2-c2nonc2N)cc1		-26.9%
C=CCN(CC=C)CCOc1ccccc1[N+](=O)[O-]		-28.7%
CCOC(=O)C1CCN(C(=O)/C=C/c2cc(OC)c(OC)c(OC)c2)CC1		-24.2%
Cn1c(=O)c2c(SCC(=O)NCC3CCCO3)nc(-c3ccccc3F)nc2n(C)c1=O (centres undefined)		-26.5%
Cc1cc(C(=O)COC(=O)CCCN2C(=O)c3ccccc3C2=O)c(C)n1C		-6.94%
O=C(NCc1ccccc1)C1c2ccccc2OCC(=O)N1C1CC1 (centres undefined)		-11.1%
CC(C)c1ccc(Cn2c(COc3ccccc3)nc3ccccc32)cc1	20.6 µM (active)	
CN(C)C1CN(Cc2cn(Cc3ccccc3)nn2)S(=O)(=O)C1 (centres undefined)		-19.1%
Cc1ccc(C)c(NC(=O)C2CCCN2C(=O)OC(C)(C)C)c1 (centres undefined)		-7.65%
COC(C(=O)Nc1ccc(S(=O)(=O)Nc2ccc(C)c(C)c2)cc1)c1ccccc1 (centres undefined)	14.6 µM (active)	
Cc1ccc(N(NC(=O)C(C)(C)O)C(=O)c2ccccc2)cc1C		-27%
Cc1ccc(CN2CCCn3nc(C(=O)NCc4ccccc4Cl)cc3C2=O)cc1	25.9 µM (active)	
Cc1c(C=O)c2ccccc2n1CC(=O)O		10.6%
CCc1nnc(NS(=O)(=O)c2ccc(N=Cc3c(C)[nH]n(-c4ccc(C)cc4)c3=O)cc2)s1	11.2 µM (active)	
COc1ccc(-c2noc(CNC(=O)C(C)Oc3ccccc3)n2)cc1 (centres undefined)		-7.43%
CS/C(=C\C(=O)c1ccco1)Nc1ccccc1Cl		-29.9%
Cc1cc(C(=O)O)c(S(C)(=O)=O)s1		0.116%
O=C(COC(=O)[C@H](Cc1ccccc1)NC(=O)c1cccs1)Nc1cc(F)ccc1F		-8.16%
O=C(Nn1cc(C(=O)N2CCN(c3ccccc3F)CC2)c2ccccc2c1=O)c1cnccn1	13 µM (active)	
COC(=O)c1ccc(COC(=O)c2c(C)nn(Cc3ccccc3Cl)c2Cl)o1		-4.36%
COc1ccc(N(CC(=O)Nc2cccc3ccccc23)S(C)(=O)=O)c(OC)c1		-24.1%
Brc1cc(Br)c(Oc2cc(Br)c(Br)cc2Br)cc1Br		-18.6%
COc1ccc(CCn2c(=N)c(C(=O)NCc3ccco3)cc3c(=O)n4cccc(C)c4nc32)cc1	11.6 µM (active)	
CCC1=NN(C(=O)Cc2ccc([N+](=O)[O-])cc2)C(O)(c2ccc(Br)cc2)C1 (centres undefined)		-5.88%
CCCCn1c(N)c(N(CCOC)C(=O)c2cccc(S(=O)(=O)N3CCCCC3)c2)c(=O)[nH]c1=O		4.74%

SMILES	Potency	activity change, negative = growth inhibition
CSC(=S)N/N=C/c1c[nH]c2ccccc12	0.92 µM (active)	
CO[C@@H]1CN(C)C(=O)c2cc(NC(=O)C3CC3)ccc2OC[C@H](C)N(C(=O)CN2CCOCC2)C[C@@H]1C		-1.78%
Cc1cccc(NC(=O)c2ccc(S(=O)(=O)N(C)c3ccccc3)cc2)n1	20.6 µM (active)	
Cc1ccc(C(=O)c2ccc(N3CCN(C)CC3)c([N+](=O)[O-])c2)cc1	23.1 µM (active)	
N#Cc1c(NCCO)ccc([N+](=O)[O-])c1NCCO		0.687%
Cc1nc2cnc(Nc3ccccc3)nc2n(C[C@H]2CCCO2)c1=O		-7.1%
CC12CCC(C(=O)N(NC(=O)c3ccccc3O)C1=O)C2(C)C (centres undefined)	18.4 µM (active)	
c1c2c(cc3sc(N4CCCCC4)nc13)OCCO2		-22.8%
O=C(NNS(=O)(=O)c1ccc(F)cc1)C1CCCCC1		-11.3%
CC(=O)Nc1ccc(S(=O)(=O)N(C)c2ccc(OCC(=O)OCC(=O)N3CCCCC3)cc2)cc1		2.05%
C[C@H](CO)N1C[C@H](C)[C@@H](CN(C)S(=O)(=O)c2ccc(F)cc2)Oc2c(NC(=O)Nc3ccccc3)cccc2C1=O		-19.6%
CN(CCO)C(=O)c1nc[nH]c1C(=O)N(C)Cc1ccccc1		-22%
O=S(=O)(c1cccs1)N1CCN(Cc2ccccc2)CC1		-5.85%
COc1cccc(-c2cnc(OC(C)(C)C)nc2OC(C)(C)C)c1		-27.7%
O=C(c1csnn1)N1CCC2(CC1)CN(c1ncccn1)C2	inactive	
O=C(NCCS(=O)(=O)c1ccc(Br)cc1)c1ccccc1Cl		-2.05%
CC1=C(C(N)=O)C(c2sccc2C)n2nnnc2N1 (centres undefined)		-5.04%
CCc1ccc(OCC(=O)OC(C)C(=O)NC2CC2)cc1 (centres undefined)		13.9%
CC(CCn1cccn1)NC(=O)CCc1nnc(CCc2ccccc2)o1 (centres undefined)		13.7%
Cc1cccc(C(=O)NCCCN(C)CCCNC(=O)c2cccc(C)c2)c1		-2.23%
COc1cc(/C=C2/C(=O)ON=C2C)ccc1OCc1cccc(F)c1	16.4 µM (active)	
CCCC(C(=O)n1nc(C)cc1C)C(NS(=O)(=O)c1ccc(C)cc1)c1ccccc1 (centres undefined)	23.1 µM (active)	
COc1ncc2nc(-c3ccc(Cl)cc3)c(=O)n(C)c2n1		1.53%
COc1ccc(CCNC(=O)CN(c2ccccc2)S(C)(=O)=O)cc1		-14.2%
O=C(NCCc1ccccn1)c1cc(C(=O)C2CCCCC2)c[nH]1		-23.5%
COc1cccc(-n2c(=S)[nH]c3c(oc4ccccc43)c2=O)c1		0.503%

SMILES	Potency	activity change, negative = growth inhibition
CCc1nc2ccc(C(=O)N3CCN(S(=O)(=O)CC)CC3)cn2c1N(C=O)CCC(C)C		-19.4%
CC(Sc1nncn1C)C(=O)NCCC1=CCCCC1 (centres undefined)		-19.3%
O=C1/C(=C\c2ccc([N+](=O)[O-])cc2)CS(=O)(=O)C/C1=C/c1ccc([N+](=O)[O-])cc1	0.0231 µM (active)	
Clc1nc(NC2CCCC2)nc(N2CCOCC2)n1		-27.4%
Cc1ccccc1N1CCN(CCCN2C(=O)C3CCCCN3C2=O)CC1 (centres undefined)		-19.9%
CC(C)C(NC(=O)c1ccc(Cl)cc1)C(=O)O (centres undefined)		7.61%
CCOc1ccccc1NC(=O)Nc1cc(OC)ccc1OC		0.675%
O=C(NC1CCN(C(=S)Nc2ccc(Cl)cc2)CC1)C1CCCCC1		-2.42%
Cc1nc(CNS(=O)(=O)c2cc([N+](=O)[O-])ccc2C)cs1		13.9%
Cc1nc2ccccn2c(=O)c1NC(=O)c1cccs1		0.66%
CCC(C(=O)NC(C)(C)C)n1c(-c2ccccc2)nc2ccccc21 (centres undefined)	18.4 µM (active)	
O=C1c2ccccc2C(=O)N1CCOc1ccc(F)cc1		-5.19%
COc1ccc([C@H]2CC(=O)C=C(c3ccc(CO)cc3)C2)cc1		-19.7%
CC(=O)O[C@H]1CC[C@@]2(C)C(=CC[C@@H]3[C@@H]2CC[C@]2(C)C(c4cccnc4)=CC[C@@H]32)C1		-23.6%
O=C(c1ccc(Cl)cc1)N1N=C(c2ccccn2)CC1(O)C(F)(F)F (centres undefined)	14.6 µM (active)	
O=C1NC[C@H](CCCCN2C[C@H](Cc3ccccc3)N(Cc3ccccc3)C(=O)C2=O)N(CCc2ccc(O)cc2)C1=O		-1.84%
O=C(O)CCn1c(O)c(C=C2N=c3ccccc3=N2)sc1=S	18.4 µM (active)	
Cc1cc(C)cc(NC(=O)C(c2ccccc2)N2CCN(CC(=O)N3CCCC3)CC2)c1 (centres undefined)		-3.14%
CCOC(=O)C1CCN(Cc2nnc(-c3cccc(Br)c3)o2)CC1		-4.65%
Cc1ccccc1/C=C\c1nc(O)c([N+](=O)[O-])c(=O)[nH]1		1.57%
O=C(CC[C@H]1O[C@@H](n2ccc(=O)[nH]c2=O)[C@H](O)[C@@H]1O)N[C@H](Cc1ccccc1)C(=O)NCCCN1CCCC1=O		7.45%
O=C(NCc1ccc(Cl)cc1)NCc1ccc(Cl)cc1		-12%
Cc1ccc(Cl)cc1NC(=O)Cc1ccc(-n2c(C)nc3cccnc32)cc1	23.1 µM (active)	
COC(=O)c1c(-c2cccs2)csc1NC(=O)CSc1ncnc2sc(C)c(C)c12	20.6 µM (active)	
CC(C)Oc1ccc(CCc2nnc(SCC(=O)O)n2-c2ccccc2)cc1		5.27%
CC(=O)N1CSCC1C(=O)O (centres undefined)		2.18%

SMILES	Potency	activity change, negative = growth inhibition
COc1ccc(-c2cnc(SCCNC(=O)c3ccc4c(c3)OCO4)[nH]2)cc1		-8.15%
COc1ccc(N2CCN(C(=O)CN3C(=O)COc4ccccc43)CC2)cc1		-18.9%
Cc1cc(C)c(C#N)c(SCC(=O)N(CC(C)C)C2CCS(=O)(=O)C2)n1 (centres undefined)		10.4%
O=C(CCNC(=O)c1ccc(Br)cc1)NCC(c1ccco1)N1CCCCC1 (centres undefined)		-18.3%
COc1ccc(S(=O)(=O)N2CCN(C(=O)NC3CCCCC3)CC2)cc1		-16.4%
CC(C)Cn1c(N)c(C(=O)COC(=O)CN2C(=O)C3CC=CCC3C2=O)c(=O)n(C)c1=O (centres undefined)	9.2 µM (active)	
CCN(CC)Cc1csc2ccc(Br)cc12		-6.04%
COCCNC(=O)c1ccc2c(c1)ncn2-c1ccc(C)c(Cl)c1	14.6 µM (active)	
COc1ccc(-c2noc(COc3ccc(Cl)c(C)c3)n2)cc1		-29.5%
CN1C(=O)CC(c2ccccc2)C1=O (centres undefined)		-6.89%
Cc1onc(-c2ccccc2)c1C(=O)N1CCOCC1		-11%
CC(C)(CSc1nncn1/N=C/c1ccco1)NS(=O)(=O)c1ccc(Cl)cc1		-25.2%
CCN(Cc1ccncc1)C(=O)CCc1ccccc1		-10.6%
Cc1nnc(SCC(=O)NCc2ccccc2)s1		2.12%
Cc1noc(NS(=O)(=O)c2ccc(N3CC(O)=C(c4ccccc4)C3=N)cc2)c1C		-0.727%
Clc1ccc(-c2nnc(SCc3nc4ccccc4s3)o2)cc1		1.63%
CCOC(=O)C1=C(c2ccccc2)N=C2SCC(=O)N2C1c1ccc(O)c(OC)c1 (centres undefined)		-16.8%
CCCN1CCN(CCCNC(=O)c2cnn(-c3ccc(C)cc3)c2-n2cccc2)CC1		-27%
COc1ccc(/C=C2\SC(=S)N(CCC(=O)Nc3ccccn3)C2=O)cc1OC		0.469%
O=C(Cn1c(-c2cncs2)nc2ccccc21)NC1CCCC1		-9.17%
Cc1ccc(-c2nnc(Nc3ccc(C(=O)N(C)C)cc3)c3ccccc23)cc1S(N)(=O)=O		-1.51%
CCn1c(O)c(N=NC(=O)c2cccc(S(=O)(=O)N3CCCCC3)c2)c2ccccc21	23.1 µM (active)	
Cn1cccc1C1(C(F)(F)F)NCCNC1=O (centres undefined)		2.55%
CCOC(=O)c1c(/N=C/c2cc(C)ccc2O)sc2c1CCC2		-29.3%
Cc1cc(-c2n[nH]c(=S)n2-c2ccc(C)c(C)c2)no1		-4.09%
CC(=O)Oc1cc2c(C(=O)NCCN3CCOCC3)c(C)oc2c2ccccc12	16.4 µM (active)	
